From article PMC4336329 (PLoS ONE, 2015)
Among all 310,000 compounds or so, about 14,000 (4.5%) showed an effect of 50% or more. Effects have a minus sign here. This excerpt belongs to a sample that is enriched for strong results.

Each compound was assayed against human ether-à-go-go-related gene (hERG) potassium channel (human, UniProt Q12809) (assay: primary screen, population patch clamp on CHO cells stably expressing hERG; higher = less effect of the substance).
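Note: peak tail current of the secondary pulse compared with the same well before compound.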

Sequence of human ether-à-go-go-related gene (hERG) potassium channel (Q12809 whole entry, looked up): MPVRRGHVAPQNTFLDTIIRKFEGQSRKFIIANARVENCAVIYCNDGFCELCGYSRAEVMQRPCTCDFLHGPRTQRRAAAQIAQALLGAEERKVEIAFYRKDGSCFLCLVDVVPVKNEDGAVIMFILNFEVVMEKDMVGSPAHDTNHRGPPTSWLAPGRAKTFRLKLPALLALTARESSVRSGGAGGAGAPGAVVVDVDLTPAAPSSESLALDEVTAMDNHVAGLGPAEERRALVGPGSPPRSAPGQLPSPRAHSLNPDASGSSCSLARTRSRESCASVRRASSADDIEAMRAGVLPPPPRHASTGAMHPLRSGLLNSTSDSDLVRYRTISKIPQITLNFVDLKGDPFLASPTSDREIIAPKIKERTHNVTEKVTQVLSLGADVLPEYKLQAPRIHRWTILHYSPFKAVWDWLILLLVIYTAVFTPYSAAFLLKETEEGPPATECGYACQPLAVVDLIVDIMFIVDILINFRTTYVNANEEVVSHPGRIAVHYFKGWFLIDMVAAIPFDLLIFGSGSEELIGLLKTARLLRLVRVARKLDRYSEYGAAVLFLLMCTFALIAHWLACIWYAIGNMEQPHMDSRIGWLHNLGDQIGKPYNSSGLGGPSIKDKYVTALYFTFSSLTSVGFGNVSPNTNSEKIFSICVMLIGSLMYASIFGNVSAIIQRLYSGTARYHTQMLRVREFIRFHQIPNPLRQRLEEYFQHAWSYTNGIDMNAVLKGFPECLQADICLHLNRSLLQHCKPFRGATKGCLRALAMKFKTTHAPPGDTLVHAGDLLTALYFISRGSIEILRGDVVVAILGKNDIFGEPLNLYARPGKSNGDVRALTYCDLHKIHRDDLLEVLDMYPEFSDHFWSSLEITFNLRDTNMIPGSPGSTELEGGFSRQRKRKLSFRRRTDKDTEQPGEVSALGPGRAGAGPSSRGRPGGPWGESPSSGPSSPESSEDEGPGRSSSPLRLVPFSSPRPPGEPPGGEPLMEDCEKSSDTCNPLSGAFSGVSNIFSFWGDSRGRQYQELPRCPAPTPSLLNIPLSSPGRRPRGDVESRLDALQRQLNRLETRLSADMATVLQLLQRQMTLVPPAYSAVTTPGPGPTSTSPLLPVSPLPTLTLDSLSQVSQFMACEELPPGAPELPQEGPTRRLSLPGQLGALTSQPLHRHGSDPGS

Row | SMILES | hERG current change (%, negative = inhibition) at 10uM
1 | COc1cc(OC)nc(Oc2cc(/C=N/O)ccc2OC)n1 | 0.516%
2 | Cc1ccc(-n2c(C)cc(/C=C3/C(=O)NC(=O)N(C)C3=O)c2C)cc1 | 15.2%
3 | CCOC(=O)c1cccc(NC(=O)CNC(=O)C2CCCCC2)c1 | -3.8%
4 | COc1ccccc1N1C(=O)CC(Sc2ccccc2N)C1=O (stereo not shown) | 0.966%
5 | COc1ccc(NS(=O)(=O)c2ccc(OCC(=O)N3CCOCC3)cc2)cc1Cl | 8.46%
6 | COc1ccc(/C(O)=C2/C(=O)C(=O)N(CCN(C)C)C2c2cccnc2)cc1C (stereo not shown) | 1.58%
7 | CCC(=O)c1ccc(OCC(O)Cn2nc(C)c(C(C)=O)c2C)cc1 (stereo not shown) | -36.7%
8 | Cn1c(SCC(=O)Nc2cccc(F)c2)nnc1-c1cccnc1 | -33.1%
9 | O=C1N(C2CCCC2)C[C@@H]2C[C@@H](c3cn[nH]c3-c3ccc(Cl)cc3)N3CCC[C@@]123 | -37.8%
10 | Cc1ccc(/C=C/C(=O)Nc2cc(S(=O)(=O)N3CCOCC3)ccc2N2CCOCC2)cc1 | -43.2%
11 | Cc1ccc(CS(=O)Cc2ccc(C(=O)N3CCN(c4ccc(F)cc4)CC3)o2)cc1 (stereo not shown) | -52.9%
12 | COc1ccc(C(=O)OCC(=O)NC2CC2)cc1S(=O)(=O)N(C)Cc1ccccc1 | -53.8%
13 | COCCn1c(SCC(=O)c2ccccc2)nc2ccccc2c1=O | -12.4%
14 | O=C(c1ccco1)N1CCCC(c2nc3c(nnn3Cc3cccc(Cl)c3)c(=O)[nH]2)C1 (stereo not shown) | -54.5%
15 | Cn1nc(-c2ccc(NCCO)c([N+](=O)[O-])c2)c2ccccc2c1=O | -2.29%
16 | Cc1ccc(NC(=O)C2Oc3ccccc3OC2C)cc1 (stereo not shown) | 8.68%
17 | CN(C)S(=O)(=O)N(CC(=O)Nc1ccc2ccccc2c1)c1ccccc1 | 8.45%
18 | COC(=O)Cn1c(SCc2ccccc2)nc2ccccc21 | -13.8%
19 | C=CCc1c(C)nc(C)nc1N/N=C/c1ccc([N+](=O)[O-])cc1.Cl | -56.3%
20 | COc1ccc(CN(C)C(=O)c2cccc(Oc3ccccc3)c2)c(OC)c1OC | -20.6%
21 | O=C1c2ccccc2NC(c2cccc(F)c2)N1Cc1ccco1 (stereo not shown) | -48.6%
22 | O=C(Nc1ccc(F)c(Cl)c1)C1CCCC1 | 25.2%
23 | O=C(O)CN1C(=O)Nc2ccc(Br)cc2C1c1ccccc1 (stereo not shown) | -3.51%
24 | COC(=O)CCC(=O)Nc1ccccc1C(N)=O | 23.1%
25 | COc1ccc(-c2cc3ccccc3n2CC(O)CN2CCC(C)CC2)cc1.O=C(O)C(=O)O (stereo not shown) | -77%
